Compound activity from PubChem.
Shown are actives, neighbours in structure and some others; about 1.1% of the full set was active somewhere.
hERG WT inh – inhibitors of human wildtype KCNH2 potassium channel | activity change, % at 1.84 µM | U2OS, BacMam KCNH2, thallium flux FluxOr; hits give low values | 0.37% of 340,000 active;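 active means maximum activity change below -70%; inconclusive means maximum activity change between -70% and -50%; inactive means maximum activity change above -50%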
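U2OS cells were transduced with wild-type KCNH2 virus (2.03 x 10^8 / mL) for 4 h at room temperature, then cultured overnight at 37 C. Thallium flux was read with FluxOr dye. Rate constants were normalized to DMSO controls.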
CXXC DNA block – blocks binding of human MLL CXXC domain to DNA; Q03164; MLL-CXXC / FITC-HOXA9 DNA fluorescence polarization; AID 2662; 0.037% of 290,000 active; Potency, µM (doses to about 115 µM), usual class: inhibitors; active means well fitted inhibition curve with a large enough effect in the polarisation, with a control signal flat, not every such curve was filed as active; inconclusive means small, poorly fitted or top-dose-only effect, or effect the other way, or a change in a side signal; inactive means no such curve, though single readings can be large or run the other way; the % refers to the polarisation
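Steps: dispense CXXC domain solution (7 uM) → pin compounds or unlabeled HOX-A9 DNA control → 5 min ambient → add FLSN-HOX-A9 solution (50 nM) → spin → 30 min ambient → fluorescence polarization. Tris pH 7.5/NaCl/DTT/BSA buffer.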
Menin MLL FP FL – menin-MLL binding inhibition, fluorescein peptide; Fluorescence polarization, fluorescein-MLL peptide displacement from menin; FP activity change, % at 61.4 µM; 290,000 tested, under 10 active; active means well fitted curve in the direction sought with a large enough effect in the polarisation, not every such curve was filed as active; inconclusive means small, poorly fitted or top-dose-only effect, or effect the other way, or a change in a side signal; inactive means no such curve, though single readings can be large or run the other way; the % refers to the polarisation
Menin MLL FP TR – inhibitors of human menin-MLL interaction, mutant MLL peptide; Potency, µM (top dose mostly 61.6 µM), most hits filed as inhibitors; Menin + Texas Red MLL mutant peptide, fluorescence polarization; O00255; 0.23% of 270,000 active; active means well fitted inhibition curve with a large enough effect in the polarisation, with a control signal flat, not every such curve was filed as active; inconclusive means small, poorly fitted or top-dose-only effect, or effect the other way, or a change in a side signal; inactive means no such curve, though single readings can be large or run the other way; the % refers to the polarisation
KCNH2 3.1 inh – inhibitors of human KCNH2 3.1 potassium channel isoform. activity change, % (tested at about 1.8 µM). AID 720553. 0.95% of 340,000 active. U2OS KCNH2 3.1, thallium flux FluxOr; hits give low values;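 active means maximum activity change below -70%; inconclusive means maximum activity change from -70% to -50%; inactive means maximum activity change above -50%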;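 further: thallium influx rate constant from kinetic fluorescence after stimulation buffer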
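Normalized rate constant (relative to positive and negative DMSO controls) derived from a 2 min kinetic fluorescence read after stimulation; U2OS cells expressing the 3.1 isoform via virus at 1.77 x 10^8 /mL.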
Numbers stand for hits; [ ] = another dose, or the depositor's remark.

What do the screens show for `Cc1cccc2c1-c1sc(C(=O)Nc3ccccc3N3CCN(C)CC3)cc1CO2`?
hERG WT inh: inactive; CXXC DNA block: inactive; Menin MLL FP FL: inactive; KCNH2 3.1 inh: -71

What do the screens show for `CCCCOc1ccc(C(O)(CCC)CCN2CCOCC2)cc1` (stereo not drawn)?
hERG WT inh: inactive; CXXC DNA block: inactive; Menin MLL FP FL: inactive; Menin MLL FP TR: inactive; KCNH2 3.1 inh: inactive

How did COc1cccc(/C=N/NC(=O)c2cnccn2)c1 do in these assays?
hERG WT inh: inactive; CXXC DNA block: inactive; Menin MLL FP FL: inactive; Menin MLL FP TR: inactive; KCNH2 3.1 inh: inactive

Results for Cc1ccc2nc(CCCc3nc4ccc(C)cc4[nH]3)[nH]c2c1 ?
hERG WT inh: inactive; CXXC DNA block: inactive; Menin MLL FP FL: inactive; Menin MLL FP TR: inactive; KCNH2 3.1 inh: -79

How did CN(C)c1ccc(C(=O)N2CCNC(=O)C2CC(=O)Nc2ccc(F)cc2)cc1 (stereo not drawn) do in these assays?
hERG WT inh: inactive; CXXC DNA block: inactive; KCNH2 3.1 inh: inactive

Results for COCCOC(=O)c1cc(C(=O)c2cc(F)ccc2O)coc1=N ?
hERG WT inh: inactive; CXXC DNA block: inactive; Menin MLL FP FL: inconclusive; Menin MLL FP TR: inactive; KCNH2 3.1 inh: inactive

How did CCc1ccc2c(CN3CCN(S(=O)(=O)c4ccccc4F)CC3)cc(=O)oc2c1 do in these assays?
hERG WT inh: inactive; KCNH2 3.1 inh: -74.6

Results for O=C(NCc1ccccc1)c1onc(CSc2ccc(F)cc2)c1C(=O)NCc1ccccc1 ?
hERG WT inh: inactive; KCNH2 3.1 inh: inactive

Results for COc1ccc(C(=O)C(C)[n+]2ccc(C)c3ccccc32)cc1[N+](=O)[O-] (stereo not drawn) ?
hERG WT inh: -140; CXXC DNA block: inactive; Menin MLL FP FL: inactive; Menin MLL FP TR: inactive; KCNH2 3.1 inh: inactive

How did Cc1ccc([N+](=O)[O-])cc1S(=O)(=O)Nc1ccc(-c2ccc(N3CCCC3)nn2)cc1 do in these assays?
hERG WT inh: inactive; KCNH2 3.1 inh: inactive

Results for Cc1ccc(NC(=O)NCCN2CCCCC2)cc1 ?
hERG WT inh: inactive; CXXC DNA block: inactive; Menin MLL FP FL: inactive; Menin MLL FP TR: inactive; KCNH2 3.1 inh: inactive

What do the screens show for `Cc1ccc(-c2nn(CC(=O)NN3CCOCC3)c(=O)c3ccccc23)cc1`?
hERG WT inh: inactive; CXXC DNA block: inactive; Menin MLL FP FL: inactive; KCNH2 3.1 inh: inactive

How did Cc1c(C(=O)NCCSCc2ccco2)cccc1[N+](=O)[O-] do in these assays?
hERG WT inh: inactive; CXXC DNA block: inactive; Menin MLL FP FL: inactive; Menin MLL FP TR: inactive; KCNH2 3.1 inh: inactive

How did CN(Cc1ccccc1)S(=O)(=O)c1cccc2cccnc12 do in these assays?
hERG WT inh: -75.9; CXXC DNA block: inactive; Menin MLL FP FL: inactive; Menin MLL FP TR: inactive; KCNH2 3.1 inh: inactive

Results for O=C(NCC(c1ccco1)N1CCCC1)c1ccc(Cl)c(S(=O)(=O)N2CCc3ccccc32)c1 (stereo not drawn) ?
hERG WT inh: inactive; KCNH2 3.1 inh: -77

Results for CCNc1ncc2nc(-c3ccccc3)c(=O)n(Cc3cccs3)c2n1 ?
Menin MLL FP FL: inactive; Menin MLL FP TR: inactive

How did CCOC(=O)c1c(C)c[nH]c1C do in these assays?
hERG WT inh: inactive; CXXC DNA block: inactive; Menin MLL FP FL: inactive; Menin MLL FP TR: inactive; KCNH2 3.1 inh: -85.3

What do the screens show for `COC(C(=O)C(O)C(C)O)C1Cc2cc3cc(OC4CC(OC5CC(O)C(O)C(C)O5)C(O)C(C)O4)c(C)c(O)c3c(O)c2C(=O)C1OC1CC(OC2CC(OC3CC(O)C(OC)C(C)O3)C(O)C(C)O2)C(O)C(C)O1` (stereo not drawn)?
hERG WT inh: inactive; KCNH2 3.1 inh: inactive

What do the screens show for `N#Cc1ccc(-c2csc(NC(=O)c3ccc(N4C(=O)CCC4=O)cc3)n2)cc1`?
hERG WT inh: inactive; CXXC DNA block: inconclusive; Menin MLL FP FL: inactive; KCNH2 3.1 inh: inactive

How did Cc1ccc(NC(=O)NNC(=O)C2CCN(Cc3ccc(F)cc3Cl)CC2)cc1 do in these assays?
hERG WT inh: inactive; CXXC DNA block: inactive; Menin MLL FP FL: inactive; Menin MLL FP TR: inactive; KCNH2 3.1 inh: inactive

Results for O=C1C[C@@H]2c3c(cccc3CN1Cc1ccc(Br)cc1)C[C@@H](O)[C@H]2O ?
hERG WT inh: inactive; KCNH2 3.1 inh: inactive

Results for CCCOc1ccc(C2NC(=S)NC(C)=C2C(=O)c2ccccc2)cc1OC (stereo not drawn) ?
hERG WT inh: inactive; CXXC DNA block: inactive; Menin MLL FP FL: inactive; Menin MLL FP TR: inactive; KCNH2 3.1 inh: -112

Results for COc1cccc(-c2nnc(NC(=O)C3CCCCC3)o2)c1 ?
hERG WT inh: inactive; CXXC DNA block: inactive; Menin MLL FP FL: inactive; Menin MLL FP TR: inactive; KCNH2 3.1 inh: -84

How did O=C(COC(=O)c1cc(Br)ccc1Cl)NC(=O)NCc1ccccc1 do in these assays?
hERG WT inh: inactive; CXXC DNA block: inactive; Menin MLL FP FL: inactive; Menin MLL FP TR: inactive; KCNH2 3.1 inh: inactive

What do the screens show for `O=C(CCC(=O)N1CCOc2ccc(Cl)cc21)NCCCN1CCC(Cc2ccccc2)CC1`?
hERG WT inh: inactive; Menin MLL FP FL: inactive; Menin MLL FP TR: inactive; KCNH2 3.1 inh: -79.5

What do the screens show for `CCOc1cc(S(=O)(=O)N2CCN(Cc3ccccc3)CC2)ccc1Br`?
hERG WT inh: inactive; CXXC DNA block: inactive; Menin MLL FP FL: inactive; Menin MLL FP TR: inactive; KCNH2 3.1 inh: -82

How did O=C(c1ccc(NS(=O)(=O)c2ccc3[nH]c(=O)[nH]c3c2)cc1)N1CCN(c2ccccc2O)CC1 do in these assays?
hERG WT inh: inactive; KCNH2 3.1 inh: -80.1

Results for FC(F)Oc1ccc(NC(=S)NNc2ccnc3cc(Cl)ccc23)cc1 ?
hERG WT inh: inconclusive; CXXC DNA block: inactive; Menin MLL FP FL: inactive; Menin MLL FP TR: inactive; KCNH2 3.1 inh: -81.1

What do the screens show for `COc1cccc(/C=N/NC(=O)c2nc(-c3ccccc3)cc(-c3ccccc3)n2)c1`?
hERG WT inh: inactive; CXXC DNA block: inactive; Menin MLL FP FL: inactive; Menin MLL FP TR: inactive; KCNH2 3.1 inh: -78

How did O=C1C2=C(C(=O)c3ccccc31)C1O[C@](CCCCN3C(=O)c4ccccc4C3=O)(Cc3c1ccc1ccccc31)O2 do in these assays?
CXXC DNA block: inactive[23 µM]; Menin MLL FP FL: inactive[11.7 µM]; Menin MLL FP TR: inactive[11.7 µM]

What do the screens show for `CN(C)c1ncnc2ccc(-c3cccc(NS(C)(=O)=O)c3)cc12`?
Menin MLL FP FL: inactive; Menin MLL FP TR: inactive

How did FC(F)Sc1ccc(NC(=S)NC(c2ccccc2)c2ccccc2)cc1 do in these assays?
CXXC DNA block: inactive; Menin MLL FP FL: inactive; Menin MLL FP TR: 16µM; KCNH2 3.1 inh: inactive

Results for Cc1ccc([C@H]2C[C@@H](n3cc(COC(=O)c4ccccc4)nn3)[C@H](O)CN2Cc2cccs2)cc1 ?
hERG WT inh: inactive; KCNH2 3.1 inh: inactive

Results for COc1ccc2c(CN3CCN(Cc4ccccc4)CC3)cc(=O)oc2c1 ?
hERG WT inh: -78.8; KCNH2 3.1 inh: -107.7
